In PubChem BioAssay (NCI):
Compounds without any hit were thinned out: in the full panel of roughly 79,000, 15% have a hit. Active and inactive are the calls of the source. Rule as the data show it: active = growth inhibition above about 70%; inactive = the rest.

Tests used:
[1] = NCI Yeast Anticancer Drug Screen. Data for the rad50 strain (AID 155);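 also: 0% = growth of vehicle-only cultures of the same strain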; conditions: S. cerevisiae rad50 strain growth inhibition; at 50.0 µM; stronger effect = higher value
In short: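 Genetically altered yeast (DNA repair pathway); compound treatment; growth inhibition vs vehicle ctrl.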

[2] = NCI Yeast Anticancer Drug Screen. Data for the mec2-1 strain (AID 157); conditions: S. cerevisiae mec2-1 strain, at 50.0 µM, stronger effect = higher value
In short: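 Each compound was tested on mec2-1 yeast, a strain altered in DNA damage repair or cell cycle control. Growth inhibition is reported relative to vehicle.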

[3] = NCI Yeast Anticancer Drug Screen. Data for the sgs1 mgt1 strain (AID 161);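 also: 0% = growth of cultures given vehicle only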; conditions: S. cerevisiae sgs1 mgt1 strain, at 50.0 µM, stronger effect = higher value
In short: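 Genetically altered yeast, compound exposure, growth inhibition relative to vehicle.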

[4] = NCI Yeast Anticancer Drug Screen. Data for the cln2 rad14 strain (AID 165);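 also: 0% = growth equal to vehicle treated cultures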; conditions: S. cerevisiae cln2 rad14 strain, at 50.0 µM, stronger effect = higher value
In short: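 Test compounds were added to cln2 rad14 yeast cultures; inhibition of growth was then determined by comparison with vehicle treatment.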

[5] = NCI Yeast Anticancer Drug Screen. Data for the bub3 strain (AID 167); conditions: S. cerevisiae bub3 mutant strain, at 50.0 µM, stronger effect = higher value
In short: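 Yeast carrying a defined mutation is treated with each compound, and growth is compared with that of vehicle-exposed cells to give inhibition.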

[6] = NCI Yeast Anticancer Drug Screen. Data for the mlh1 rad18 strain (AID 175); conditions: S. cerevisiae mlh1 rad18 strain growth inhibition; at 50.0 µM; stronger effect = higher value
In short: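 Inhibition values reflect reduced growth of mutant yeast versus vehicle-treated controls following compound exposure; the mutations affect DNA damage repair.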

Measured: growth inhibition

O=C(O)CCC(=O)CCc1ccccc1C(=O)O
inactive: [1] 12.3% | [2] -15.8% | [3] 4.3% | [4] -38.1% | [5] -23.1%

CCN(CC)Cc1cc(N=Nc2cccc3ccccc23)c2ccccc2c1O
inactive: [1] 31.6% | [2] 11.4% | [3] 30.1% | [4] 24.9% | [5] -3.15%

CCOP(=O)(OCC)/C(C#N)=C/c1cccc([N+](=O)[O-])c1
inactive: [1] -14.2% | [2] 2.5% | [3] -4.85% | [4] 3.85% | [5] -6.55%

CCOC(CCc1c(C)nc[nH]c1=O)OCC
inactive: [1] -1.8% | [2] 3.7% | [3] -2.35% | [4] -35.4% | [5] 16.2%

Cc1ccc(S(=O)(=O)N(CCCc2c(Cl)nc(N)nc2Cc2ccccc2)c2ccccc2)cc1
inactive: [1] -9.75% | [2] -16.5% | [3] -17.2% | [4] -73.8% | [5] -0.8%

CN1CCS(=O)(=O)NC(Cc2ccccc2)C(=O)N2CCCC2C1=O (configuration not stated)
inactive: [1] -6.5% | [2] -13.2% | [3] -4.5% | [4] 29.6% | [5] -11.7%

c1cncc(Cc2nc3ccccc3[nH]2)c1
inactive: [1] -26.9% | [2] -2.5% | [3] -22.9% | [4] -11.7% | [5] -5.1%

COc1cc(C2OC[C@@H]3C(=O)OC[C@H]23)cc(O)c1OC (some centres not stated)
inactive: [1] 3.35% | [2] -1.6% | [3] -33.1% | [4] -13.3% | [5] -38.8%

CC(C)CCCC(C)C1CCC2(C)C3CCC(C(C)O)C(C)(CCCO)C3CCC12C (configuration not stated)
inactive: [1] 47.8% | [2] 27.4% | [3] 61.4% | [4] 38.1% | [5] 23.8%

Cc1cc(Cl)cc(Cl)c1OCC(=O)O
inactive: [1] 6.3% | [2] -1.35% | [3] 4.4% | [4] -24.3% | [5] -1.75%

CC(=O)Nc1ccc(S(=O)(=O)N/N=C/C(=O)O)cc1
inactive: [1] -15.6% | [2] -32.4% | [3] -40% | [4] -22.4% | [5] 5.4%

CCOC(=O)CNCc1cccc(Cl)c1
inactive: [1] 5.15% | [2] 28.4% | [3] 15.4% | [4] -0.8% | [5] 28.1%

CCC1CCC(=O)NC1=O (configuration not stated)
inactive: [1] -10.3% | [2] -1.15% | [3] 11.7% | [4] -7.75%

O=C(/C=C/c1ccc(OCc2ccccc2)c(OCc2ccccc2)c1)OCc1ccccc1
inactive: [1] -12% | [2] -9.65% | [3] -5.15% | [4] -33.9% | [5] -3.45%

CCOC(=O)/C(O)=C/c1nc2ccccc2nc1C
inactive: [1] 18.8% | [2] 5.65% | [3] 8.9% | [4] -6% | [5] -17.3%

CCCCCCCCC(Nc1ccccc1)C(O)CCCCCCCC(=O)O (configuration not stated) (tested in a mixture with another compound)
inactive: [1] -0.1% | [2] 1.8% | [3] 7.5% | [4] -6.1% | [5] -7.35%

COc1cc2c3c(c1)[nH]c(=S)n3C(=O)C(C)S2 (configuration not stated)
inactive: [1] -15.9% | [2] -34.6% | [3] -4.9% | [4] -6% | [5] -3.85%

CC(=O)Oc1ccc2c(c1)CCC1C2CCC2(C)CC(OC(C)=O)CC12 (configuration not stated)
inactive: [1] 12.4% | [2] -10.3% | [3] -19.2% | [4] 2.95% | [5] 0.8%

CC(=O)OC[C@@]12CC[C@H]3C(C)(C)CCC[C@]3(C)[C@H]1C[C@@H](C1=CC(=O)O[C@H]1O)O2
active: [1] 86.6% | [2] 91.8% | [3] 91.5% | [4] 91.5% | [5] 89.4%

COc1ccc(Cl)[n+]([O-])n1
inactive: [1] -20.3% | [2] -4.15% | [3] -2% | [4] 0.8% | [5] -10.3%

CC(C)NCC(O)c1ccc(O)c2ncccc12 (configuration not stated)
inactive: [1] 1.95% | [2] 24.3% | [3] 5.9% | [4] 5.15% | [5] -22.1%

O=C(NCCCCCCNC(=O)c1ccccn1)c1ccccn1
inactive: [1] 0.25% | [2] -9.9% | [3] 9.05% | [4] -7.15% | [5] -14.8%

C=CCN1C2Cc3cc(OC)c(OC)cc3C1Cc1cc(OC)c(OC)cc12
inactive: [1] 0.15% | [2] -19.2% | [3] -23.6% | [4] -6.45% | [5] -16.2%

COc1c(Cl)cc(NC(=S)C#N)cc1Cl
inactive: [1] 20.2% | [2] 20% | [3] 15.2% | [4] 39.6% | [5] 15.4%

CSC1=C(CCC(C)CCCC(C)CCCC(C)CCCC(C)CCCC(C)CCCC(C)C)C(=O)c2sccc2C1=O (configuration not stated)
inactive: [1] 15.7% | [2] 13.6% | [3] -1.45% | [4] -17.9% | [5] 11.5%

BrCC1OCC2(CO1)COC(CBr)OC2 (configuration not stated)
inactive: [1] -11.2% | [2] 11.3% | [3] -7% | [4] -16% | [5] -6%

C(=NCCN=Cc1ccccc1)c1ccccc1
inactive: [1] -10.7% | [2] -6.9% | [3] -21.8% | [4] 3.25% | [5] -11.7%

CN(C)c1ccc(C(=O)O)cc1
inactive: [1] -0.75% | [2] 11.3% | [3] -20.4% | [4] -28.8% | [5] -17.6%

CCCCC(CC)COC(=O)COc1ccc(C(C)c2ccc(OCC(=O)OCC(CC)CCCC)cc2)cc1 (configuration not stated)
inactive: [1] -6.6% | [2] 10.5% | [3] 7.9% | [4] -3.55% | [5] 3.2%

Nc1nc(=O)n(C2CC(O)C(CO)O2)cc1I (configuration not stated)
inactive: [1] -43.3% | [2] 1% | [3] 7.55% | [4] -17.2% | [5] -0.8%

CCc1ccc(/C=C/C(=O)C(C)CN(C)C)cc1 (configuration not stated)
inactive: [1] -4.9% | [2] 26.1% | [3] -2.3% | [4] 22.1% | [5] 13.9%

O/N=C1/C(=C/c2ccc(Br)cc2)CCCC1C(NO)c1ccc(Br)cc1 (configuration not stated)
inactive: [1] 0.9% | [2] -9.8% | [3] -27.4% | [4] 24.2% | [5] 0.45%

N=c1oc2ccccc2cc1-c1nc2ccccc2c(=O)[nH]1
inactive: [1] -1.75% | [2] -3.25% | [3] 4.5% | [4] 11.7% | [5] -13.4%

O=C1CC(N2CCOCC2)c2ccccc21 (configuration not stated)
inactive: [1] 30% | [2] 11.1% | [3] 12.6% | [4] -21.1% | [5] -14%

Nc1nc2c(c(-c3ccccc3Cl)n1)COC/C2=C\c1ccccc1Cl
inactive: [1] 15.7% | [2] 18.8% | [3] 54% | [4] 25.1% | [5] 41.1%

CCOC(=O)CC/C(C)=N/NC(=O)c1ccc[n+](C)c1
inactive: [1] -11.8% | [2] -3.65% | [3] -1.95% | [4] -29% | [5] -3.05%

CC(=NCCN(CCN=C(C)c1c(O)cc(C)oc1=O)CCN=C(C)c1c(O)cc(C)oc1=O)c1c(O)cc(C)oc1=O
inactive: [1] 22.4% | [2] -4.3% | [3] 1.8% | [4] 11.4% | [5] 6.3%

O=C(NCCCl)Nc1[nH]c(=O)ncc1I
inactive: [1] -6.55% | [2] -6.7% | [3] 1.1% | [4] -10.3% | [5] -8.75% | [6] -7.95%

CC1=CCC(CC(=O)O)C1(C)C (configuration not stated)
inactive: [1] 10.2% | [2] 2.05% | [3] -2.85% | [4] 4.3% | [5] 6.55%

CC(=O)OC1(C#N)CC2OC1C1N=NN(C(=O)OC(C)(C)C)C21 (configuration not stated)
inactive: [1] 18.2% | [2] 2.15% | [3] 4.8% | [4] 21.8% | [5] 16.1%

CC(C)(C)N=C(N)NC#N
inactive: [1] 9.6% | [2] 9.25% | [3] -9.85% | [4] 17.1% | [5] -4.5% | [6] -33.3%

CC1C(=O)OC(C)(C)C1(C)C (configuration not stated)
inactive: [1] 22.4% | [2] -16.3% | [3] 4.75% | [4] -41.6% | [5] 0.2% | [6] -10.4%

CN(CC(=O)O)Cc1ccccc1
inactive: [1] 9.5% | [2] 19.4% | [3] 10.5% | [4] -13.9% | [5] 9.35% | [6] 3.3%

CCOC(=O)/C(C#N)=C\N(C)C
inactive: [1] 8.75% | [2] -12.7% | [3] 5.65% | [4] 5.65% | [5] 9.65% | [6] 13.5%

O=C(O)C1C2C=CC(O2)C1C(=O)NCc1ccccn1 (configuration not stated)
inactive: [1] -3.5% | [2] -26.5% | [3] -7.3% | [4] -22.6% | [5] -37% | [6] 9.85%

O=C(/C=C/c1cccc([N+](=O)[O-])c1)Nc1cccnc1
inactive: [1] 7.55% | [2] -1.35% | [3] 38.9% | [4] -11.8% | [5] 29.9% | [6] 24.1%

CC(C)CC1OCC(C)(C)CO1
inactive: [1] -0.6% | [2] -12.4% | [3] -11.3% | [4] -7.05% | [5] -7.9% | [6] -9.8%
